Results taken from PubChem BioAssay (NCI).
The panel holds about 83,000 compounds, 20% with a hit somewhere; the sample as a whole holds those more often.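 Negative percent growth values reflect cell death: -40 means 40% of the cells present at the start died, and -100 means all died.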 A number with no mark means an inactive call. The source made the active and inactive calls. The calls were made as follows: active = growth percent below 10; inactive = the rest.

Key:
Experiment in all cases: NCI-60 one-dose screen, 48 h (100 = growth as untreated, 0 = no growth, -100 = all killed)
Conditions in all cases: 10 µM unless noted
NCI/ADR-RES ovarian = test system: NCI/ADR-RES ovarian
T-47D breast = test system: T-47D breast
BT-549 breast = test system: BT-549 breast
SW-620 colon = test system: SW-620 colon
MCF7 breast = test system: MCF7 breast
HCT-116 colon = test system: HCT-116 colon
HCC-2998 colon = test system: HCC-2998 colon
KM12 colon = test system: KM12 colon

| Compound | growth (NCI/ADR-RES ovarian) | growth (T-47D breast) | growth (BT-549 breast) | growth (SW-620 colon) | growth (MCF7 breast) | growth (HCT-116 colon) | growth (HCC-2998 colon) | growth (KM12 colon) |
| --- | --- | --- | --- | --- | --- | --- | --- | --- |
| CN(C)CC(C(=O)Cc1ccccc1)c1ccccc1 (centres undefined) | 76.5% | -37.8% (active) | 76.3% | 20.6% | 1.13% (active) | 2.48% (active) | 116% | -1.54% (active) |
| O=C1C(=Cc2cn(Cc3ccccc3)c3ccccc23)C(=O)N(Cc2ccccc2)C(=O)N1Cc1ccccc1 | 106% | 51.7% | 118% | 101% | 80.3% | 76.2% | 97.4% | 101% |
| COc1ccc(/C=C\c2cc(OC)c(OC)c(OC)c2)cc1NC(=O)/C=C/c1ccc(OC)c(OC)c1 | -8.84% (active) | 40.2% | 39.1% | 39.2% | 21.3% | 25% | -3.07% (active) | 27.3% |
| CC[C@]12C=CCN3CC[C@@]4(c5ccc(OC)cc5N(C)[C@H]4[C@@](O)(C(=O)OC)[C@@H]1OC(=O)CCCC[P+](c1ccccc1)(c1ccccc1)c1ccccc1)[C@@H]32 | 91.6% | 4.99% (active) | -1.04% (active) | 29.4% | 4.69% (active) | 8.03% (active) | 15.9% | 3.15% (active) |
| C/C(=C\c1ccn(-c2ccc(N)cc2)n1)[C@@H]1C[C@@H]2O[C@]2(C)CCC[C@H](C)[C@H](O)[C@@H](C)C(=O)C(C)(C)[C@@H](O)CC(=O)O1 | -2.72% (active) | 42.7% | 26.9% | 38.3% | 19.1% | 10.4% | -0.702% (active) | 15% |
| CC12CCC=CC1CCC1C2CCC2(C)C(c3ccc(=O)oc3)CCC12O (centres undefined) | -51.5% (active) | -13.6% (active) | -65.2% (active) | -36.7% (active) | -30.6% (active) | -64.2% (active) | -21.5% (active) | -55.7% (active) |
| O=C(CN1CCN(C(=O)c2ccco2)CC1)Nc1ccc(Cl)cc1C(=O)c1ccccc1Cl | 83.4% | 64.3% | 101% | 86.8% | 84.9% | 86.8% | 97.4% | 89.1% |
| O=P1(NCCCl)OCCCN1CCCl (centres undefined) | 110% | 105% | 104% | 98% | 101% | 106% | 107% | 103% |
| COc1ccc(C/C(C)=C(\c2ccc(OCCN3CCOCC3)cc2)c2ccc(OC(=O)Cc3ccccc3)cc2)cc1 | 5.39% (active) | -48.5% (active) | -70.4% (active) |  | -53.1% (active) | -89.7% (active) | -64.3% (active) | -35.2% (active) |
| COC(=O)[C@@H](C)C[C@H](Cc1ccccc1)NC(=O)c1csc([C@@H](C[C@H](C(C)C)N(C)C(=O)[C@@H](NC(=O)[C@H]2CCCCN2C)c2ccc(F)cc2)OC(C)=O)n1 | 5.55% (active) | 45.7% | 0.368% (active) | 22.8% | 22.3% | 3.28% (active) | 10.1% | -3.41% (active) |
| Oc1c(O)c(Cl)c(Cl)c(Cl)c1Cl | 11.7% | 15.1% | 52.5% | 28% | 13.5% | 16.4% | 72.8% | 30.4% |
| COc1ccc2c(c1)c(-c1nc(-c3cn(C)c4ncccc34)cs1)cn2CCN1CCOCC1 | 30.6% | 20% | 54.7% | 55.8% | 13.5% | 34.4% | 95.6% | 22.7% |
| COc1ccc2c(c1)c(-c1nc(-c3c[nH]c4ncccc34)cs1)cn2CCCCN1CCCCC1 | 1.16% (active) | -55.5% (active) | 69.2% | -71.9% (active) | -74.9% (active) | -98.9% (active) | -9.73% (active) | -62.9% (active) |
| CC(CC1CCCCC1)NCc1ccccc1 (centres undefined) | 93.7% | 102% | 97.7% | 94% | 96.4% | 96.6% | 95.3% | 101% |
| N#Cc1c(Br)n(C2OC(CO)C(O)C2O)c2ncnc(N)c12 (centres undefined) | 52.9% | 9.15% (active) | 73.5% | 30.5% | 3.47% (active) | 40.3% | 83.7% | 34% |
| CCc1ccccc1[C@@H]1C[C@]2(C)CCO[C@@H]2OO1 | 105% | 101% | 111% | 102% | 95.7% | 96.3% | 93.7% | 101% |
| COC1CC2c3ccccc3C1C(C)=[N+]2C (centres undefined) | 78.7% | 107% | 87.4% | 104% | 97.3% | 103% |  | 104% |
| O=P(Oc1ccc(Cl)cc1)(N1CC1)N1CC1 | 101% | 106% | 92.8% |  | 67.4% | 84% | 88.5% | 110% |
| CC1(C)CN1P(=O)(N1CC1(C)C)N1CC1(C)C (centres undefined) | 113% | 107% | 105% | 100% | 92.8% | 105% | 110% | 116% |
| C=C(C)[C@@]12OC3(/C=C/C=C/CCCCC)O[C@@H]1[C@@H]1[C@@H]4O[C@]4(CO)[C@@H](O)[C@]4(O)C(=O)C(C)=C[C@H]4[C@@]1(O3)[C@H](C)[C@H]2OC(=O)c1ccccc1 | 69.4% | 81.7% | 83% | 58.9% |  | 49.7% | -3.12% (active) | 9.5% (active) |
| CS(=O)(=O)CCN1CC2CCCC(C2)C1 | 105% | 102% | 92.5% |  | 92.3% | 94.7% | 99.5% | 111% |
| CCCCNC(c1ccc(Cl)cc1)C(O)c1ccc(Cl)cc1 (centres undefined) | 40.9% | 46.4% | 80.6% | 2.85% (active) | 3.13% (active) | 5.84% (active) | -55.7% (active) | 21.6% |
| COC(=O)[C@@]1(C)CC[C@]2(C)CC[C@]3(C)C4=CC=C5C(=CC(=O)C(O)=C5C)[C@]4(C)CC[C@@]3(C)[C@@H]2C1 | -59.8% (active) | -57.1% (active) | -95.2% (active) | -83% (active) | -69.1% (active) | -96.4% (active) | -69.5% (active) | -63.1% (active) |
| CC(=O)O[C@H](C[C@H](C(C)C)N(C)C(=O)[C@@H](NC(=O)[C@H]1CCCCN1C)C(C)C)c1nc(C(=O)N[C@@H](Cc2ccccc2)C[C@H](C)C(=O)O)c(CCOCc2ccccc2)s1 | 9.71% (active) | 62.4% | -36.6% (active) | 28.3% | 25.9% | -22.2% (active) | 16.3% | 5.5% (active) |
| Cc1cc(N(CCCl)CCCl)ccc1C=Nc1cccnc1 | 71.6% | 45.3% | 86.9% | 85.3% | 36.5% |  | 90.7% | 102% |
| CO[C@H](C(=O)O)[C@@H]1Cc2cc3cc(OC4CC(OC5CC(O)C(O)C(C)O5)C(O)C(C)O4)c(C)c(O)c3c(O)c2C(=O)[C@H]1OC1CC(OC2CC(OC3CC(C)(O)C(O)C(C)O3)C(O)C(C)O2)C(O)C(C)O1 (some centres undefined) | 74% | 12.8% | -41.9% (active) | 19.1% | 7.44% (active) | 6.04% (active) | -37.8% (active) | 7.07% (active) |
| O=C1C2CC=CCC2C(=O)N1SC(Cl)(Cl)Cl (centres undefined) | 104% | 46.3% | 125% | 8.03% (active) | 83.3% | 66.5% | 105% | 103% |
| CC(C)=CCc1c(O)c(C(=O)CC(C)C)c(O)c2c(-c3ccccc3)cc(=O)oc12 | 35.6% | 33.4% | 30.4% | 48.5% | 28.3% | 36.8% | 42.4% | 41% |
| CCCCCC1(CCBr)C(=O)NC(=O)NC1=O | 121% | 106% | 90.5% | 101% | 97.5% | 106% | 115% | 109% |
| CC(=O)O[C@H]1CC[C@]2(C)[C@H]3CC[C@]4(C)[C@@H](OC(C)=O)CC[C@H]4[C@@H]3[C@@H](C)[C@]2(O)C1 | 98.9% | 106% | 113% | 104% | 104% | 98.1% | 108% | 109% |
